Records with an inconclusive call do not appear. Calls of active or inactive are those of the source. Unless noted, calls come from the whole dose curve; as a rule, active = well fitted curve in the direction sought with a large enough effect; inconclusive = small, poorly fitted or top-dose-only effect, or another doubt; inactive = no such curve, though single readings can be large; an effect the other way counts as inactive or inconclusive.
What was measured:
[1] = biological target: Glucocorticoid receptor (Homo sapiens) (UniProt P04150); test: GR-GFP Redistribution (AID 450;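 active = compounds whose dose series gives a full or clear partial fitted curve of increased nuclear translocation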; note: potency is the fitted concentration of half-maximal effect); settings: U2OS GR-GFP nuclear translocation, laser cytometry, 2 h
Glucocorticoid receptor (Homo sapiens), sequence (P04150 whole entry, looked up, the tested form may be a part): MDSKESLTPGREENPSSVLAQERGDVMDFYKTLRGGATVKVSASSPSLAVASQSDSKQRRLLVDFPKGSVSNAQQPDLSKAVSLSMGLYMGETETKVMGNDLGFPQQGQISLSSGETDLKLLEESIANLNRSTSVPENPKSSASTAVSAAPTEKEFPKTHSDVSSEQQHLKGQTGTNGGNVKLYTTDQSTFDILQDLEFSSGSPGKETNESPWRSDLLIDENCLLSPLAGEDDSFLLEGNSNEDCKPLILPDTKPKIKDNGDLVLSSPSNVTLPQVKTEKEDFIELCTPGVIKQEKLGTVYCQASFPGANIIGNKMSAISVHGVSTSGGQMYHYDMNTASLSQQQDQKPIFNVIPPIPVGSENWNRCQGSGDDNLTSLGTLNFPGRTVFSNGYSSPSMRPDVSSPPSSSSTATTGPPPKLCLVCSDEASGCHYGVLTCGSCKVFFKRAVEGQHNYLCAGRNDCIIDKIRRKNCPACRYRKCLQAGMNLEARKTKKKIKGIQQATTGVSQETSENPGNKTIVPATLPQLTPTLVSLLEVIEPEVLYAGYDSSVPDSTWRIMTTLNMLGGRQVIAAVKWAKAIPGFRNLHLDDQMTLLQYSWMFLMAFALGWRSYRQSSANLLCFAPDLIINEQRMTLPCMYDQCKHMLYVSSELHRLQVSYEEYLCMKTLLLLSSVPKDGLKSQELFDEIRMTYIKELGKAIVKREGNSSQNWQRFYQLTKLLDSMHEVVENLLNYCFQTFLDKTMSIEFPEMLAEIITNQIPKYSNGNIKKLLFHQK

[2] = biological target: Glucocorticoid receptor (Homo sapiens) (UniProt P04150); test: GR-EFC Redistribution (AID 451; calls by dose curve; note: potency is the fitted concentration of half-maximal effect); settings: CHO-K1 GR-EFC translocation, beta-gal luminescence, 2 h
In short: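 Translocation of GR-ED fusion to nuclear EA restores b-gal, read by luminescence after 1 h room-temperature detection. Engineered CHO-K1 biosensor cells, 1,000/well, exposed 2 h at 37 C to titrations up to 46 uM final.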

[3] = biological target: Mitogen-activated protein kinase 10 (Mus musculus) (UniProt Q61831); test: JNK3 AlphaScreen Assay (AID 530; active = well fitted curve in either direction with a large enough effect, not every such curve was filed as active;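 note: kinase came from lysate of stimulated human HepG2 cells; signal reports phosphorylation of biotinylated GST-cJun 1-79 at Ser73 with 10 µM ATP; % is set by controls: 0 for no effect and ±100 for the full control effect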); settings: JNK3 lysate, c-Jun phosphorylation; series mostly up to 57.1 µM
In short: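 Compound titrations were preincubated 15 minutes at room temperature with substrate, antibody and pre-activated JNK3-containing HepG2 lysate. Reactions were started with 10 uM ATP and stopped with EDTA-containing bead buffer for AlphaScreen detection.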

[4] = biological target: 3',5'-cyclic-AMP phosphodiesterase 4B (Homo sapiens) (UniProt Q07343); test: qHTS Assay for Inhibitors of PDE-IV (AID 607; active = well fitted activation curve with a large enough effect in the main read-out, with a control signal flat, not every such curve was filed as active; note: % of control where 0% means no effect); settings: HEK293 ACTOne CNG channel cells, membrane potential fluorescence; series mostly up to 22.9 µM
3',5'-cyclic-AMP phosphodiesterase 4B (Homo sapiens), sequence (Q07343 whole entry, looked up): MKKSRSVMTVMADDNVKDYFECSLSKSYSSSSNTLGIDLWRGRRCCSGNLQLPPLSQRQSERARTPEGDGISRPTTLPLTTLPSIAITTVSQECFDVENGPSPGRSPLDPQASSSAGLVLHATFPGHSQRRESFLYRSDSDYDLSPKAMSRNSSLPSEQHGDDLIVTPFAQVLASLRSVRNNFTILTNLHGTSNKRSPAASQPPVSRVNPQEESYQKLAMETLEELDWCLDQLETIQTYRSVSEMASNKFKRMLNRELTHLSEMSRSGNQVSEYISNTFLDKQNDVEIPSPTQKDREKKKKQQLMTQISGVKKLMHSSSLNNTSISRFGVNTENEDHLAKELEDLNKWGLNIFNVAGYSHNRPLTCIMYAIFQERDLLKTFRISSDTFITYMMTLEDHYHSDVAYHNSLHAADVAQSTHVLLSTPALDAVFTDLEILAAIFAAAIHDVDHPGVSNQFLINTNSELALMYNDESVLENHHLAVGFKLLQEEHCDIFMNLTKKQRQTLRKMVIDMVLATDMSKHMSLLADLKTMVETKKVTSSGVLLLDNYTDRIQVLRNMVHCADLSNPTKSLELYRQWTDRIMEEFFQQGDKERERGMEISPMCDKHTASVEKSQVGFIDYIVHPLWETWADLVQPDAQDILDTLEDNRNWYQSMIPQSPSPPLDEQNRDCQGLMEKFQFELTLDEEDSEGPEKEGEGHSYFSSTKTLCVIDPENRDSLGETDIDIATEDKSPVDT
In short: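 The readout is membrane depolarisation from a cAMP-sensing CNG channel, detected with a potential dye at ex 535/em 590. Cells were HEK293-derived (endogenous PDE-IV) at 1000 cells/well, titrated up to 22.9 uM final.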

[5] = qHTS Assay for Lipid Storage Modulators (AID 1519; calls by dose curve; for activity change, negative = inhibition: % is set by controls: 0 for no effect and ±100 for the full control effect); settings: Drosophila S3 cells, BODIPY lipid droplet/cell ratio, laser cytometry, cells loaded with oleic acid
In short: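 Cells seeded at 5,000 per well were treated with compounds over a concentration series and loaded with oleic acid (400 uM, as added). Lipid droplet fluorescence (488 nm excitation, 500-530 nm channel) was read by laser-scanning cytometry and normalized to 20 uM Triacsin C.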

[6] = biological target: Ubiquitin carboxyl-terminal hydrolase 1 (Homo sapiens) (UniProt O94782); test: Inhibitors of USP1/UAF1: Pilot qHTS (AID 504865); settings: purified USP1/UAF1, Ub-rhodamine cleavage fluorescence; series mostly up to 114 µM;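 note: rhodamine fluorescence freed from ubiquitin-rhodamine substrate followed over time; top concentration of the series differs between compounds; % is set by controls: 0 for no effect and ±100 for the full control effect; nearly all actives have a fitted effect of over 35% in size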
Ubiquitin carboxyl-terminal hydrolase 1 (Homo sapiens), sequence (O94782 whole entry, looked up): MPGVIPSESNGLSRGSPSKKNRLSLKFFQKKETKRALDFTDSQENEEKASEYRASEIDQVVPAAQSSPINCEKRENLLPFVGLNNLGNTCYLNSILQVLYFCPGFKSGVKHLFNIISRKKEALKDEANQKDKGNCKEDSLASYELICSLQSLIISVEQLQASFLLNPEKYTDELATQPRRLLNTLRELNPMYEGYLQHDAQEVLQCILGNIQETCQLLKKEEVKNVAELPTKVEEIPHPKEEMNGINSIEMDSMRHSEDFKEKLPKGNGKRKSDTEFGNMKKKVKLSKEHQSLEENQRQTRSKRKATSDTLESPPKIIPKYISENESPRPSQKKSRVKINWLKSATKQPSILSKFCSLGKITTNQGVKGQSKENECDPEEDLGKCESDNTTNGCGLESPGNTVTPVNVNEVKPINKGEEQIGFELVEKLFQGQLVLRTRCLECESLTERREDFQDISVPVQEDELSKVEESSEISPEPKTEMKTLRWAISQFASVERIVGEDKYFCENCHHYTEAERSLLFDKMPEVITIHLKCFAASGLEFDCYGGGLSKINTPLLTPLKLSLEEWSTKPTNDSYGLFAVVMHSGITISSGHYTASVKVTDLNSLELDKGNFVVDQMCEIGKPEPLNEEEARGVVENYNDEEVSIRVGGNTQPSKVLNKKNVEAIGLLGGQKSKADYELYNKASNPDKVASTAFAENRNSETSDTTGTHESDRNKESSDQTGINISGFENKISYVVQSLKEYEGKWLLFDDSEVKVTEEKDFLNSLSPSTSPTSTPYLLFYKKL
In short: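 Enzyme-free wells gave the negative control, while test wells held 1nM USP1/UAF1 preincubated with compound for 15 min at room temperature. Ub-Rho at 150nM final started the reaction, and fluorescence at 480/540 nm was recorded kinetically.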

[7] = biological target: DNA dC->dU-editing enzyme APOBEC-3G (Homo sapiens) (UniProt Q9HC16); test: qHTS for inhibitors of Vif-A3G interactions: Validation (AID 588379); settings: Vif-A3G protein interaction assay; series mostly up to 46.1 µM; note: 0% is about no effect
DNA dC->dU-editing enzyme APOBEC-3G (Homo sapiens), sequence (Q9HC16 whole entry, looked up): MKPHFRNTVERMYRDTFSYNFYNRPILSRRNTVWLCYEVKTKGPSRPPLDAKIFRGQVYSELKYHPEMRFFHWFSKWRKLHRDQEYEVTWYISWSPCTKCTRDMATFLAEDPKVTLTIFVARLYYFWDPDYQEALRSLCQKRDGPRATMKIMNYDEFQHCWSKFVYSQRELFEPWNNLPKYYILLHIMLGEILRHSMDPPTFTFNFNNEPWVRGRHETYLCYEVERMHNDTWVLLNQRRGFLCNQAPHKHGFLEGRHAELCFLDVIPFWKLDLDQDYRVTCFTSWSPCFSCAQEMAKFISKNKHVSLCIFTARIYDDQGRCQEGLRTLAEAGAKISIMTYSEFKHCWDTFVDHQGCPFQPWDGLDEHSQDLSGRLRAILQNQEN
In short: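 HeLa cells stably expressing Vif and A3G-eYFP, 700 cells/well, incubated overnight at 37 deg C, then exposed to compound overnight at 37 deg C. Inhibition of Vif-mediated degradation read as increased yellow fluorescence (Ex 488/Em 500-530) by laser-scanning cytometry.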

[8] = Primary qHTS for small molecule stabilizers of the endoplasmic reticulum resident proteome: Secreted ER Calcium Modulated Protein (SERCaMP) assay (AID 1508630); settings: SH-SY5Y GLuc-SERCaMP (Gaussia luciferase released on ER calcium loss) secretion, thapsigargin, luminescence; series mostly up to 38.4 µM; note: % is set by controls: 0 for no effect and ±100 for the full control effect
In short: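 GLuc-SERCaMP-expressing SH-SY5Y cells, pretreated 16 h with compound, are challenged with thapsigargin to empty ER calcium stores; after 4 h, coelenterazine is added directly to the medium and luminescence is imaged.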

N[C@@H](CCCCP(=O)(O)O)C(=O)O
-29%: max response ([5]; measured here: lipid channel max response)
-29.3%: max response ([5]; measured here: cell count channel max response)
inactive: Potency [1] > 46 µM | Potency [2] > 46 µM | outcome [3] | Potency [4] | activity change, negative = inhibition ([5]; at 57.5 µM (top of the series)) 0.372% | Potency [6] | Potency [7] | Potency [8]
